In the supplement of paper PMC11383364:
“And” between values parts separate entries of the source, which are not always exact repeats. Equal values may be shown once.

Test system: SUM149
Assay: percent difference in area under dose-response curve of relative cell number, RPMI vs HPLM; higher = drug relatively more effective in HPLM than RPMI (negative = less effective in HPLM)
Settings: treatment time: 72 h; dose range: 10-point, 1 nM to 20 µM; media compared: RPMI vs HPLM

Structure (SMILES) | percent difference in area under dose-response curve
CN(N=O)C(=O)N[C@@H](C=O)[C@@H](O)[C@H](O)[C@H](O)CO [Streptozotocin] | -5.59%
Cc1ccc(C(=O)N(CCCN)[C@@H](c2nc3cc(Cl)ccc3c(=O)n2Cc2ccccc2)C(C)C)cc1 [Ispinesib] | -43.4%
CCC(C)SSc1ncc[nH]1 (centres undefined) | 3.05%
CNC(=O)c1ccccc1Sc1ccc2c(/C=C/c3ccccn3)n[nH]c2c1 [Axitinib] | -0.398%
CC(C)(C)c1cnc(CSc2cnc(NC(=O)C3CCNCC3)s2)o1 | -3.83%
CN1CCN(c2nc(C3=C(c4c[nH]c5ccccc45)C(=O)NC3=O)c3ccccc3n2)CC1 [Sotrastaurin] | 9.13%
Cc1ccc(C(=O)c2cc(O)c(O)c([N+](=O)[O-])c2)cc1 [Tolcapone] | -5.18%
CC(NC(=O)c1ccccc1/N=C/c1c(O)ccc2ccccc12)c1ccccc1 (centres undefined) [Sirtinol] | -4.04%
CCOC(=O)[C@@H](N)CCC(=O)N[C@@H](CSCc1ccccc1)C(=O)N[C@@H](C(=O)OCC)c1ccccc1 [Telintra] | 2.03%
C=CC(=O)Nc1cccc(Oc2nc(Nc3ccc(N4CCN(C)CC4)cc3OC)ncc2Cl)c1 | 3.23%
CN1CCC(CNc2ccc3ncc(-c4cccc(OC(F)(F)F)c4)n3n2)CC1 [SGI1776_free_base] | -10.5%
O=C(Nc1cccc(Cl)c1)Nc1ncc(CCNc2ncnc3ccsc23)s1 [SNS314_Mesylate] | -24.4%
CC(C)C[C@@H](C(=O)N[C@H](C(=O)OC1CCCC1)c1ccccc1)[C@H](O)C(=O)NO | -3.27%
N#CC[C@H](C1CCCC1)n1cc(-c2ncnc3[nH]ccc23)cn1 [Ruxolitinib] | -7.13%
CC(=O)[C@]1(O)Cc2c(O)c3c(c(O)c2[C@@H](O[C@H]2C[C@H](N)[C@H](O)[C@H](C)O2)C1)C(=O)c1ccccc1C3=O [Idarubicin_HCl] | -49.3%
COc1ccc2cc(-c3nc(-c4ccc([S+](C)[O-])cc4)[nH]c3-c3ccncc3)ccc2c1 (centres undefined) [Tie2_kinase_inhibitor] | -0.194%
COc1cc2nccc(Oc3ccc(NC(=O)Nc4cc(C)on4)c(Cl)c3)c2cc1OC [Tivozanib] | 7.69%

Structure (SMILES) | percent difference in area under dose-response curve
O=C(Nc1cccc(C(F)(F)F)c1)Nc1cc(S(=O)(=O)NC2CC2)ccc1-c1ccsc1 | -8.01%
Cc1ccc([N+](=O)[O-])cc1S(=O)(=O)N(C)/N=C/c1cnc2ccc(Br)cn12 | -9.04%
c1ccc2c(CCNc3ccc(Nc4ccncc4)cc3)c[nH]c2c1 | -22.6%
C[C@H]1[C@H](OC(=O)CCC(=O)O)O[C@@H]2O[C@@]3(C)CC[C@H]4[C@H](C)CC[C@@H]1[C@@]24OO3 [Artesunate] | -1.87%
OCCN(CCO)c1nc(N2CCCCC2)c2nc(N(CCO)CCO)nc(N3CCCCC3)c2n1 [Dipyridamole] | 2.66%
O=C(Nc1cccnc1)N1CCC(Cc2cccc(Oc3ccc(C(F)(F)F)cn3)c2)CC1 | -4.77%
C/C=C/C/C=C/CCC(=O)[C@H]1O[C@H]1C(N)=O [Cerulenin] | -9.61%
CN(C)Cc1ccc(-c2nc3cccc4c3n2CCNC4=O)cc1 | -5.91%
CC(C)NCCCn1c(Sc2cc3c(cc2I)OCO3)nc2c(N)ncnc21 | -28.4%
C[C@H](NC(=O)Cc1cc(F)cc(F)c1)C(=O)N[C@@H]1C(=O)N(C)c2ccccc2-c2ccccc21 | 8.45%
Cc1csc(-c2nnc(Nc3ccc(Oc4ncccc4-c4ccnc(N)n4)cc3)c3ccccc23)c1 | -35.1%
CC1(C)CCC(c2ccc(Cl)cc2)=C(CN2CCN(c3ccc(C(=O)NS(=O)(=O)c4ccc(N[C@H](CCN5CCOCC5)CSc5ccccc5)c(S(=O)(=O)C(F)(F)F)c4)cc3)CC2)C1 | -1.13% and -0.0577%
O=C(O)c1ccc(-c2c[nH]c3ncc(-c4ccccc4)cc23)cc1C1CCCC1 | -9.42%
CN(C)CCOc1ccc(-c2nc(-c3ccncc3)c(-c3ccc4c(c3)CC/C4=N\O)[nH]2)cc1 | -4.32%
S=C(NCc1ccc2c(c1)OCO2)N1CCN(c2ncnc3c2oc2ccccc23)CC1 [Amuvatinib] | 1.06%
Cc1[nH]c(/C=C2\C(=O)Nc3ccc(S(=O)(=O)Cc4c(Cl)cccc4Cl)cc32)c(C)c1C(=O)N1CCC[C@@H]1CN1CCCC1 | -10.1%
O=C(CCCCCCC(=O)Nc1ccccc1)NO [Vorinostat] | 4.7%
